Assay results published in PubChem BioAssay AID1159580 (chemical genetic matrix, 2015).
The campaign covered roughly 5,500 compounds. About 2,000 (36%) were called active. About 18% were inconclusive and are not listed. Cut-off read from the data, not from the text of the source: active = normalized growth mostly below about 0.91 (no sharp cut-off); inconclusive = no clear call, values can overlap the other calls; inactive = mostly above about 0.92. The list shows a part of the results.

Assay: chemical genetic growth profiling, strain panel (AID 1159580);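 note: tested at 20 µM; growth read once vehicle control cultures reached saturation at 30 °C; 1 = growth at the plate median or of vehicle wells; lower values mean less growth of the strain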
Conditions: S. cerevisiae deletion strains, growth OD
[1] = locus YAL013W, strain DEP1, hits give low values
[2] = locus YBR229C, strain ROT2, hits give low values
[3] = locus YCL061C, strain MRC1, hits give low values
[4] = locus YDL101C, strain DUN1, hits give low values
[5] = locus YDR150W, strain NUM1, hits give low values
[6] = locus YEL061C, strain CIN8, hits give low values
[7] = locus YGR078C, strain PAC10, hits give low values
[8] = locus YGR229C, strain SMI1, hits give low values
[9] = locus YHR030C, strain SLT2, hits give low values
[10] = locus YHR087W, strain rtc3, hits give low values
[11] = locus YJR043C, strain POL32, hits give low values
[12] = locus YJR075W, strain HOC1, hits give low values
[13] = locus YKL190W, strain CNB1, hits give low values
[14] = locus YLR039C, strain RIC1, hits give low values
[15] = locus YLR058C, strain SHM2 (second series), hits give low values
[16] = locus YLR085C, strain ARP6, hits give low values
[17] = locus YLR262C, strain YPT6, hits give low values
[18] = locus YML094W, strain GIM5, hits give low values
[19] = locus YMR219W, strain ESC1, hits give low values
[20] = locus YMR263W, strain SAP30, hits give low values
[21] = locus YMR307W, strain GAS1, hits give low values
[22] = locus YNL128W, strain TEP1, hits give low values
[23] = locus YNL153C, strain GIM3, hits give low values
[24] = locus YNL298W, strain CLA4 (second series), hits give low values
[25] = locus YNL322C, strain KRE1, hits give low values
[26] = locus YNR030W, strain Alg12, hits give low values
[27] = locus YPL055C, strain LGE1, hits give low values
[28] = locus YPL241C, strain CIN2, hits give low values
[29] = locus YPR135W, strain CTF4, hits give low values

Measured: normalized growth

Cc1ccc2cc(NC(=O)c3ccco3)ccc2n1
inactive: [1] 0.987 | [2] 0.998 | [3] 0.991 | [4] 1.02 | [5] 0.901 | [7] 0.989 | [8] 0.989 | [10] 1.01 | [11] 0.998 | [12] 0.994 | [14] 0.972 | [15] 1.01 | [17] 1.01 | [18] 0.96 | [19] 1 | [20] 0.938 | [22] 0.962 | [23] 1 | [25] 1.01 | [27] 0.92
active: [6] 0.895 | [9] 0.309 | [13] 0.9 | [16] 0.286 | [21] 0.518 | [24] 0.807 | [26] 0.841 | [28] 0.804 | [29] 0.385

O=C(Nc1ccccc1)NC1CCCC1
inactive: [1] 1.02 | [2] 0.983 | [3] 1.02 | [4] 0.989 | locus YDL134C, strain PPH21, hits give low values 1.01 | [5] 0.983 | [6] 0.965 | [7] 1.01 | [9] 1.07 | [10] 0.997 | [11] 1.04 | [12] 0.992 | [13] 0.991 | [14] 1.01 | [15] 0.997 | [16] 0.991 | [17] 1.05 | [18] 0.96 | [19] 0.997 | [20] 1.01 | [21] 1.03 | [22] 0.941 | [23] 1.01 | [24] 0.985 | [25] 0.996 | [26] 1 | [27] 1.02 | [28] 0.99 | [29] 1.13

CCCn1c(=O)c2[nH]c(-c3ccc(OCC(=O)Nc4ccc(C#N)cc4)cc3)nc2n(CCC)c1=O
inactive: locus YAL040C, strain CLN3, hits give low values 0.979 | locus YCL061C, strain MRC1 (second series), hits give low values 0.998 | locus YDR363W, strain ESC2, hits give low values 1.02 | locus YER002W, strain NOP16, hits give low values 1 | [8] 0.995 | [20] 0.982 | [21] 1.02 | [23] 1.01 | locus YNL175C, strain NOP13, hits give low values 0.994 | locus YNL197C, strain WHI3, hits give low values 0.978 | locus YNL224C, strain SQS1, hits give low values 0.992 | locus YOR083W, strain WHI5 (second series), hits give low values 0.992 | [27] 0.998 | [28] 0.973

N#Cc1ccc(NC(=O)Nc2cccc3ccccc23)cc1
inactive: locus YAR019C, strain CDC15, hits give low values 0.965 | locus YBL105C, strain PKC1, hits give low values 0.974 | locus YBR135W, strain CKS1, hits give low values 0.96 | locus YBR136W, strain MEC1, hits give low values 0.971 | locus YBR160W, strain CDC28, hits give low values 0.96 | locus YDL017W, strain CDC7, hits give low values 0.974 | locus YDL028C, strain MPS1, hits give low values 0.971 | [4] 0.992 | locus YDL108W, strain KIN28, hits give low values 0.958 | locus YDL132W, strain cdc53, hits give low values 0.972 | locus YDL214C, strain PRR2, hits give low values 0.928 | locus YDR052C, strain DBF4, hits give low values 0.995 | locus YDR054C, strain cdc34, hits give low values 0.957 | locus YDR226W, strain ADK1, hits give low values 0.985 | locus YDR477W, strain SNF1, hits give low values 0.926 | locus YER123W, strain YCK3, hits give low values 0.919 | locus YER133W, strain GLC7, hits give low values 0.955 | locus YFL009W, strain cdc4, hits give low values 0.967 | locus YFL029C, strain CAK1, hits give low values 0.968 | locus YFR003C, strain YPI1, hits give low values 0.968 | locus YFR019W, strain FAB1, hits give low values 0.932 | locus YFR028C, strain CDC14, hits give low values 0.958 | locus YGR040W, strain KSS1, hits give low values 0.921 | locus YGR052W, strain FMP48, hits give low values 0.979 | locus YGR092W, strain DBF2, hits give low values 0.923 | [9] 0.938 | locus YHR079C, strain IRE1, hits give low values 0.924 | locus YHR082C, strain KSP1, hits give low values 0.986 | locus YHR205W, strain SCH9, hits give low values 0.89 | locus YIL147C, strain SLN1, hits give low values 0.963 | locus YJL095W, strain BCK1, hits give low values 0.962 | locus YJL128C, strain PBS2, hits give low values 0.955 | locus YJL157C, strain FAR1, hits give low values 0.929 | locus YJR016C, strain ILV3, hits give low values 0.966 | locus YJR066W, strain TOR1 (second series), hits give low values 0.903 | locus YJR066W, strain TOR1, hits give low values 0.972 | locus YKL048C, strain ELM1, hits give low values 0.949 | locus YKL067W, strain YNK1, hits give low values 0.941 | locus YKL101W, strain HSL1, hits give low values 0.916 | locus YKL193C, strain SDS22, hits give low values 0.963 | locus YKL203C, strain TOR2, hits give low values 0.998 | locus YLR133W, strain CKI1, hits give low values 0.913 | locus YLR403W, strain SFP1, hits give low values 0.892 | locus YML070W, strain DAK1, hits give low values 0.901 | locus YMR001C, strain CDC5, hits give low values 0.967 | locus YMR205C, strain PFK2 (second series), hits give low values 0.939 | locus YMR277W, strain FCP1, hits give low values 0.966 | locus YNL006W, strain LST8, hits give low values 0.978 | locus YNL020C, strain ARK1, hits give low values 0.917 | locus YNL161W, strain CBK1, hits give low values 0.963 | locus YNL183C, strain NPR1, hits give low values 0.943 | locus YNL207W, strain RIO2, hits give low values 0.968 | locus YNL222W, strain SSU72, hits give low values 0.967 | locus YNL307C, strain MCK1 (second series), hits give low values 0.925 | locus YOL078W, strain AVO1, hits give low values 0.972 | locus YOL136C, strain PFK27, hits give low values 0.91 | locus YOR061W, strain CKA2, hits give low values 0.929 | locus YOR119C, strain RIO1, hits give low values 0.966 | locus YOR231W, strain MKK1, hits give low values 0.887 | locus YOR329C, strain SCD5, hits give low values 0.976 | locus YPL031C, strain PHO85, hits give low values 0.92 | locus YPL153C, strain RAD53, hits give low values 0.925 | locus YPL204W, strain HRR25, hits give low values 0.909 | locus YPL209C, strain IPL1, hits give low values 0.967 | locus YPL256C, strain CLN2, hits give low values 0.872 | locus YPR025C, strain CCL1, hits give low values 0.967 | locus YPR106W, strain ISR1, hits give low values 0.958 | locus YPR111W, strain DBF20, hits give low values 0.952 | strain NNK1, hits give low values 0.967 | strain TSCII, hits give low values 0.969
active: locus YLR113W, strain HOG1, hits give low values 0.832
